# Experimental data taken from PubChem BioAssay (NCI).
# This is part of a sample that, as a whole, favours compounds with a hit. Of some 83,000 tested, about 20% had one in any assay.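 Single-dose data. Exposure time 48 hours. Values below 10 considered active.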 A number with no mark means an inactive call. Calls of active or inactive are those of the source.
# How the values were obtained:
# Assay in all cases: NCI-60 one-dose screen, 48 h (100 = growth as untreated, 0 = no growth, -100 = all killed)
# Settings in all cases: 10 µM unless noted
# SR leukemia = tested on: SR leukemia
# RPMI-8226 leukemia = tested on: RPMI-8226 leukemia
# OVCAR-8 ovarian = tested on: OVCAR-8 ovarian
# OVCAR-5 ovarian = tested on: OVCAR-5 ovarian
# OVCAR-4 ovarian = tested on: OVCAR-4 ovarian
# SK-OV-3 ovarian = tested on: SK-OV-3 ovarian
# IGROV1 ovarian = tested on: IGROV1 ovarian
# OVCAR-3 ovarian = tested on: OVCAR-3 ovarian
# HS 578T breast = tested on: HS 578T breast
# NCI/ADR-RES ovarian = tested on: NCI/ADR-RES ovarian
# T-47D breast = tested on: T-47D breast
# BT-549 breast = tested on: BT-549 breast
# MDA-MB-435 melanoma = tested on: MDA-MB-435 melanoma
# SW-620 colon = tested on: SW-620 colon
# MCF7 breast = tested on: MCF7 breast
# HCT-116 colon = tested on: HCT-116 colon
# HCC-2998 colon = tested on: HCC-2998 colon
# KM12 colon = tested on: KM12 colon
SMILES,growth (SR leukemia),growth (RPMI-8226 leukemia),growth (OVCAR-8 ovarian),growth (OVCAR-5 ovarian),growth (OVCAR-4 ovarian),growth (SK-OV-3 ovarian) [%],growth (IGROV1 ovarian),growth (OVCAR-3 ovarian),growth (HS 578T breast),growth (NCI/ADR-RES ovarian),growth (T-47D breast),growth (BT-549 breast),growth (MDA-MB-435 melanoma),growth (SW-620 colon),growth (MCF7 breast),growth (HCT-116 colon),growth (HCC-2998 colon),growth (KM12 colon)
C=CCN=c1sc2c(n1NC(=O)c1cc3ccc1CCc1ccc(cc1)CC3)C(=O)c1ccccc1C2=O,-8.54% (active),-27.7% (active),5.6% (active),-65.7% (active),-96.3% (active),55.7,-20.5% (active),-26.4% (active),-9.43% (active),-12.8% (active),-3.21% (active),-99.1% (active),-93.5% (active),-59.7% (active),-62.8% (active),-32.4% (active),-33.5% (active),6.04% (active)
O=C(CSc1oc(-c2ccccc2)nc1S(=O)(=O)c1ccccc1)Nc1ccc(F)cc1,83.8%,55.7%,88.7%,87.5%,67.4%,95.8,88.9%,85.7%,97.9%,75.3%,69.8%,78.4%,94.8%,96.5%,92.6%,52.6%,104%,86.6%
COC(=O)c1c(C)c2n(c1C)C(=O)C(c1ccccc1)=C2,102%,88.5%,79.2%,68.9%,71.2%,80.8,-8.44% (active),104%,103%,86.8%,37.1%,51.2%,78.1%,93%,39%,74.2%,75.1%,78.2%
O=C1C(=O)N(Cc2ccc(-c3ccccc3)cc2)c2ccc(OC(F)(F)F)cc21,2.04% (active),-5.6% (active),23.6%,37.3%,36.3%,98.1,36%,24.7%,11.2%,32.6%,49.7%,0.708% (active),38%,23.5%,11.6%,9.92% (active),36.6%,12.5%
CCSC(SCC)c1ccc(Cl)cc1,109%,106%,107%,109%,108%,101,117%,113%,102%,97.1%,101%,112%,97.4%,99.3%,104%,108%,92.3%,114%
NS(=O)(=O)c1ccccc1NC(=O)Nc1nc2ccccc2s1,94.4%,102%,100%,101%,93.3%,97.3,89.1%,108%,100%,99.7%,87.3%,98.2%,103%,101%,82.4%,98.8%,95.8%,104%
O=C1NC2(Nc3ccccc31)C(=O)Nc1c(Cl)cc(Cl)cc12 (configuration not stated),93.2%,105%,102%,115%,98.9%,107,91.5%,118%,100%,108%,87.9%,99.3%,103%,100%,88.9%,98.6%,104%,100%
COCCNC(=O)Nc1ccc2nc(-c3cccs3)c(-c3cccs3)nc2c1,67%,92.1%,93.4%,87.9%,98.2%,98.8,89%,106%,93.6%,90.1%,58.1%,94.4%,94.1%,89.2%,78.9%,92.7%,101%,95.2%
CC1=NC2=Nn3c(c4cnn(-c5ccccc5)c4n/c3=N\N)NN2C(c2ccccc2)=C1,99.6%,98.3%,101%,90%,94.7%,98,61.8%,90.2%,80.5%,97.5%,94.1%,95.4%,92.3%,86.8%,87.8%,99.3%,99.2%,92.9%
